Measured values published in PubChem BioAssay (NCATS).
Inconclusive results are not listed. Calls of active or inactive are those of the source. The call rests on the fitted dose curve; in most records, active means well fitted curve in the direction sought with a large enough effect; inconclusive means small, poorly fitted or top-dose-only effect, or another doubt; inactive means no such curve, though single readings can be large; an effect the other way counts as inactive or inconclusive.

Experiment: qHTS of pediatric cancer cell lines to identify multiple opportunities for drug repurposing: Primary screen for BT-12 cells (AID 1347101); further: nearly all actives have a fitted effect of over 25% in size;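 on activity change, negative = cytotoxic: plate controls were DMSO for no effect and bortezomib positive control for full effect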
Settings: BT-12 viability, CellTiter-Glo luminescence, 48 h; series mostly up to 57.3 µM; activity change, negative = cytotoxic: at the top concentration
Method in brief: (§1)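 Cells (500-1,000/well) rested 5 h, then received compounds for 48 h; metabolically active cells were measured by CellTiter-Glo luminescence. Final concentrations spanned up to 46 µM (MIPE, 11-point) or 0.59 nM-46 µM (NPC, 8-point) in primary screens, 11-point in follow-ups.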
Potency means the concentration at half of the fitted maximal effect.

SMILES | Potency | activity change, negative = cytotoxic
COCC1(CO)C(=O)C2CCN1CC2 (stereo not given) | 21700 nM (active) | –
COc1ccc(CC2NCCc3cc(OC)c(OC)cc32)cc1OC (stereo not given) | – | -21.7% (inactive)
COC1=C[C@@H]2[C@@H]3Cc4ccc(OC)c(O)c4[C@]2(CCN3C)CC1=O | – | -21.2% (inactive)
CCN1CCN(C(=O)Cc2ccc(Nc3ncc(F)c(Nc4ccc(C(=O)Nc5ccccc5Cl)cc4)n3)cc2)CC1 | 19300 nM (active) | –
CC(=O)N(C)c1cccc(-c2ccnc3c(C(=O)c4cccs4)cnn23)c1 | – | -4.99% (inactive)
CCCN(CCC)c1c([N+](=O)[O-])cc(S(N)(=O)=O)cc1[N+](=O)[O-] | 28200 nM (active) | –
O=[N+]([O-])c1cc([N+](=O)[O-])c2ccccc2c1 | – | -16.9% [at 116 µM] (inactive)
O=[N+]([O-])c1c2ccccc2cc2ccccc12 | – | -5.56% [at 116 µM] (inactive)
CC(=Cc1csc(C)n1)[C@@H]1C[C@H]2O[C@]2(C)CCC[C@H](C)[C@@H](O)[C@@H](C)C(=O)C(C)(C)[C@@H](O)CC(=O)O1 | – | -29.3% (inactive)
CC(C)[C@]12O[C@@H]1[C@@H]1O[C@]13[C@]1(O[C@H]1C[C@@H]1C4=C(CC[C@@]13C)C(=O)OC4)[C@H]2O | 1 nM (active) | –
CCc1c(C(=O)C(N)=O)c2c(OCC(=O)O)cccc2n1Cc1ccccc1 | – | 15.2% (inactive)
O=C1CCC[C@@H]2[C@H]3CCCN4CCC[C@@H](CN12)[C@@H]34 | – | 6.68% (inactive)
CCCCCC[C@H]1C(=O)O[C@H](C)[C@H](NC(=O)c2cccc(NC=O)c2O)C(=O)O[C@@H](C)[C@@H]1OC(=O)CC(C)C | 122 nM (active) | –
c1cc2ccc3cccc4ccc(c1)c2c34 | – | 5.41% [at 116 µM] (inactive)
CC[C@H]1C=CC=CC[C@@H](C)[C@H](O)[C@@](C)(O)C(=O)[C@@H](C)[C@H](O)[C@@H](C)C(=O)[C@@H](C)[C@H](O)[C@@H](C)C=CC(=O)O[C@@H]2[C@@H](C)[C@H](CC1)O[C@]1(CC[C@H](C)[C@H](C[C@@H](C)O)O1)[C@H]2C | 6.1 nM (active) | –
C[C@H]1CCCC=CC2C[C@H](O)C[C@@H]2[C@H](O)C=CC(=O)O1 (stereo not given in full) | 1 nM (active) | –

Experiment: qHTS of pediatric cancer cell lines to identify multiple opportunities for drug repurposing: Primary screen for Rh18 cells (AID 1347102); further: nearly all actives have a fitted effect of over 65% in size; on activity change, negative = cytotoxic: on the % scale 0 is the no-effect control and ±100 the full control effect
Settings: Rh18 rhabdomyosarcoma viability, CellTiter-Glo luminescence, 48 h; series mostly up to 46 µM; activity change, negative = cytotoxic: at the top concentration
Method in brief: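 Cells (500-1,000/well) in growth media were settled 5 h at 37 degrees C, then given compounds for 48 h. Viability was read as CellTiter-Glo luminescence. Primary runs used MIPE at 11 points (0.78 nM-46 µM) and NPC at 8 points (0.59 nM-46 µM); follow-ups used 11 points.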

SMILES | activity change, negative = cytotoxic | Potency
COCC1(CO)C(=O)C2CCN1CC2 (stereo not given) | -5.63% (inactive) | –
CCCCCCCCc1ccc(O)cc1 | -16.1% [at 92.7 µM] (inactive) | –
COc1ccc(CC2NCCc3cc(OC)c(OC)cc32)cc1OC (stereo not given) | -0.79% (inactive) | –
COC1=C[C@@H]2[C@@H]3Cc4ccc(OC)c(O)c4[C@]2(CCN3C)CC1=O | -20% (inactive) | –
CCN1CCN(C(=O)Cc2ccc(Nc3ncc(F)c(Nc4ccc(C(=O)Nc5ccccc5Cl)cc4)n3)cc2)CC1 | – | 8330 nM (active)
CC(=O)N(C)c1cccc(-c2ccnc3c(C(=O)c4cccs4)cnn23)c1 | 2.83% (inactive) | –
O=c1cccc2n1CC1CNC[C@H]2C1 | – | 3320 nM (active)
O=[N+]([O-])c1cc([N+](=O)[O-])c2ccccc2c1 | 8.29% [at 92.7 µM] (inactive) | –
O=[N+]([O-])c1c2ccccc2cc2ccccc12 | -8.94% [at 92.7 µM] (inactive) | –
Cc1ccccc1-n1c(Cn2cnc3c(N)ncnc32)nc2cccc(C)c2c1=O | – | 1050 nM (active)
CC(=Cc1csc(C)n1)[C@@H]1C[C@H]2O[C@]2(C)CCC[C@H](C)[C@@H](O)[C@@H](C)C(=O)C(C)(C)[C@@H](O)CC(=O)O1 | -21.2% (inactive) | –
CCc1c(C(=O)C(N)=O)c2c(OCC(=O)O)cccc2n1Cc1ccccc1 | 0.759% (inactive) | –
O=C1CCC[C@@H]2[C@H]3CCCN4CCC[C@@H](CN12)[C@@H]34 | 3.86% (inactive) | –
CC(=O)O[C@@]12CO[C@H]1C[C@H](O)[C@@]1(C)C(=O)[C@H](O)C3=C(C)[C@@H](O)C[C@@](O)([C@@H](OC(=O)c4ccccc4)[C@@H]21)C3(C)C | -23.7% (inactive) | –
CC(=Cc1csc(C)n1)[C@@H]1C[C@H]2O[C@@H]2CCC[C@H](C)[C@@H](O)[C@@H](C)C(=O)C(C)(C)[C@@H](O)CC(=O)O1 | -34.4% (inactive) | –
c1cc2ccc3cccc4ccc(c1)c2c34 | 22.7% [at 92.7 µM] (inactive) | –
CC[C@H]1C=CC=CC[C@@H](C)[C@H](O)[C@@](C)(O)C(=O)[C@@H](C)[C@H](O)[C@@H](C)C(=O)[C@@H](C)[C@H](O)[C@@H](C)C=CC(=O)O[C@@H]2[C@@H](C)[C@H](CC1)O[C@]1(CC[C@H](C)[C@H](C[C@@H](C)O)O1)[C@H]2C | – | 26400 nM (active)
C[C@H]1CCCC=CC2C[C@H](O)C[C@@H]2[C@H](O)C=CC(=O)O1 (stereo not given in full) | – | 1 nM (active)

Experiment: qHTS of pediatric cancer cell lines to identify multiple opportunities for drug repurposing: Primary screen for OHS-50 cells (AID 1347103); further: nearly all actives have a fitted effect of over 40% in size;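 on activity change, negative = cytotoxic: plate controls were DMSO neutral control for no effect and bortezomib positive control for full effect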
Settings: OHS-50 osteosarcoma viability, CellTiter-Glo luminescence, 48 h; series mostly up to 57.3 µM; activity change, negative = cytotoxic: at the top concentration
Method in brief: as §1

SMILES | Potency | activity change, negative = cytotoxic
COCC1(CO)C(=O)C2CCN1CC2 (stereo not given) | 3850 nM (active) | –
O=S(=O)(CC1CS1)c1ccc(Oc2ccccc2)cc1 (stereo not given) | 30600 nM (active) | –
CCCCCCCCc1ccc(O)cc1 | 25400 nM (active) | –
COC1=C[C@@H]2[C@@H]3Cc4ccc(OC)c(O)c4[C@]2(CCN3C)CC1=O | – | -6.01% (inactive)
CC(C)Oc1cccc(NC(=O)c2ccccc2C(F)(F)F)c1 | 25200 nM (active) | –
CCN1CCN(C(=O)Cc2ccc(Nc3ncc(F)c(Nc4ccc(C(=O)Nc5ccccc5Cl)cc4)n3)cc2)CC1 | 4320 nM (active) | –
CC(=O)N(C)c1cccc(-c2ccnc3c(C(=O)c4cccs4)cnn23)c1 | – | 26% (inactive)
O=C(N[C@@H](COc1ccc2[nH]c(=O)[nH]c2c1)c1ccccc1)c1cccn(Cc2ccc(F)c(F)c2)c1=O | 30600 nM (active) | –
CCCN(CCC)c1c([N+](=O)[O-])cc(S(N)(=O)=O)cc1[N+](=O)[O-] | 28200 nM (active) | –
O=[N+]([O-])c1cc([N+](=O)[O-])c2ccccc2c1 | – | 66% [at 116 µM] (inactive)
Cc1ccccc1-n1c(Cn2cnc3c(N)ncnc32)nc2cccc(C)c2c1=O | 61.1 nM (active) | –
CC(=Cc1csc(C)n1)[C@@H]1C[C@H]2O[C@]2(C)CCC[C@H](C)[C@@H](O)[C@@H](C)C(=O)C(C)(C)[C@@H](O)CC(=O)O1 | 1 nM (active) | –
CC(C)[C@]12O[C@@H]1[C@@H]1O[C@]13[C@]1(O[C@H]1C[C@@H]1C4=C(CC[C@@]13C)C(=O)OC4)[C@H]2O | 1 nM (active) | –
CCc1c(C(=O)C(N)=O)c2c(OCC(=O)O)cccc2n1Cc1ccccc1 | – | 16.3% (inactive)
O=C1CCC[C@@H]2[C@H]3CCCN4CCC[C@@H](CN12)[C@@H]34 | – | -8.3% (inactive)
CC(=O)O[C@@]12CO[C@H]1C[C@H](O)[C@@]1(C)C(=O)[C@H](O)C3=C(C)[C@@H](O)C[C@@](O)([C@@H](OC(=O)c4ccccc4)[C@@H]21)C3(C)C | 1720 nM (active) | –
CC(=Cc1csc(C)n1)[C@@H]1C[C@H]2O[C@@H]2CCC[C@H](C)[C@@H](O)[C@@H](C)C(=O)C(C)(C)[C@@H](O)CC(=O)O1 | 1 nM (active) | –
CCCCCC[C@H]1C(=O)O[C@H](C)[C@H](NC(=O)c2cccc(NC=O)c2O)C(=O)O[C@@H](C)[C@@H]1OC(=O)CC(C)C | 61.1 nM (active) | –
c1cc2ccc3cccc4ccc(c1)c2c34 | – | 10.2% [at 116 µM] (inactive)
CC[C@H]1C=CC=CC[C@@H](C)[C@H](O)[C@@](C)(O)C(=O)[C@@H](C)[C@H](O)[C@@H](C)C(=O)[C@@H](C)[C@H](O)[C@@H](C)C=CC(=O)O[C@@H]2[C@@H](C)[C@H](CC1)O[C@]1(CC[C@H](C)[C@H](C[C@@H](C)O)O1)[C@H]2C | 4.9 nM (active) | –
C[C@H]1CCCC=CC2C[C@H](O)C[C@@H]2[C@H](O)C=CC(=O)O1 (stereo not given in full) | 1 nM (active) | –
